# Laboratory results published in ChEMBL document CHEMBL3988442, “University of Dundee, Small-Polar-MMV Screening Library” (2021).
# Among all 69,000 compounds or so, about 1,000 (1.4%) showed an effect of 50% or more. The sample holds strong results, similar compounds and a random draw of the others, so the mix is not that of the screen.
# Test system: Leishmania donovani
# Experiment: Leishmania intramacrophage assay
# Assay type: functional, organism-based
# Set-up: scale not given: in the data most compounds retested in dose-response had high values
smiles,measurement,setting,value
COc1ccc(CC2CN(C(=O)c3ocnc3C)CCO2)cc1 (stereo unspecified),Percent Effect,"30.3 µM, […]",-6.657%
N#Cc1ccccc1C(=O)N1C[C@H](CO)C[C@H](CN2CCCC2)C1,Percent Effect,"30 µM, 30.03 µM",18.98%
Cc1nc2ccnn2c(C)c1CCC(=O)N1CCN(CCO)CC1,Percent Effect,30 µM,14.29%
CC(=O)N1CCCC(c2ccc(Cc3ccccc3)cn2)C1 (stereo unspecified),Percent Effect,"30.3 µM, […]",-26.06%
Cc1nc(CN2CCO[C@H]3CN(C(=O)c4cscn4)C[C@H]32)cs1,Percent Effect,"30.3 µM, […]",38.15%
Cc1ccsc1CN1CCc2nc3ccsc3c(=O)n2CC1.Cl,Percent Effect,"30.3 µM, […]",14.2%
COc1ccc2[nH]c3c(c2c1)CN(c1cc(NCCO)nc(N)n1)CC3,Percent Effect,"30.3 µM, […]",13.82%
Nc1nc(NCCO)cc(N2CCc3c([nH]c4ccccc34)C2)n1,Percent Effect,"30.3 µM, […]",50.32%
CC(C)Cc1ncc2c(n1)CN(c1cc(NCCO)nc(N)n1)C2,Percent Effect,"30.3 µM, […]",22.17%
CC(=O)N1CCO[C@@H]2CN(Cc3ccccc3F)C[C@@H]2C1.O=C(O)C(F)(F)F,Percent Effect,"30.3 µM, […]",6.292%
O=C(NCc1cccs1)C1CNCC12CCOCC2.O=C(O)C(F)(F)F (stereo unspecified),Percent Effect,"30.3 µM, […]",12.59%
CC(C)CN1CCC(NC(=O)N(C)Cc2csc3ccccc23)CC1,Percent Effect,"30.3 µM, […]",39.03%
CCN1CCC(NC(=O)N(C)Cc2csc3ccccc23)CC1,Percent Effect,"30.3 µM, […]",82.94%
CN(Cc1csc2ccccc12)C(=O)NC1CCS(=O)(=O)C1 (stereo unspecified),Percent Effect,"30.3 µM, […]",11.38%
COc1ccc(CCC(=O)Nc2cccnc2N2CCCC2)cc1Br,Percent Effect,"30 µM, 30.03 µM",33.61%
Cc1ccc(CNC(=O)CN2CCOC(Cn3cncn3)C2)s1 (stereo unspecified),Percent Effect,30 µM,21.75%
Cc1nc(Nc2nnc(C)s2)cc(C2CCCN2c2ccncn2)n1 (stereo unspecified),Percent Effect,"30.3 µM, […]",-2.613%
CCC(NC(=O)C(C)(C)C)c1ccccc1C (stereo unspecified),Percent Effect,"30.3 µM, […]",-8.319%
CC(C)CC(=O)N1CCN(C(=O)NC(C)C)CC2(CC(=O)N(C)C2)C1 (stereo unspecified),Percent Effect,"30.3 µM, […]",-8.176%
COCC(=O)N1CCN(C(=O)NC(C)C)CC2(CC(=O)N(C)C2)C1 (stereo unspecified),Percent Effect,"30.3 µM, […]",56.1%
CC(=O)N1CCN(C(=O)NC(C)C)CC2(CC(=O)N(C)C2)C1 (stereo unspecified),Percent Effect,"30.3 µM, […]",6.648%
CCc1cnc(CN(C)C2CCN(CCCNS(C)(=O)=O)C2)o1 (stereo unspecified),Percent Effect,"30.3 µM, […]",8.531%
c1csc(CCC2CCCCN2Cc2noc(C3CC3)n2)c1 (stereo unspecified),Percent Effect,"30.3 µM, […]",-14.11%
CCC1CCCCCN1C(=O)c1ccc(N2CCC(O)CC2)cc1 (stereo unspecified),Percent Effect,"30.3 µM, […]",32.16%
CCN1CCC2(CC1)OCCN2C(=O)c1cc(Cl)c(OC)c(Cl)c1.Cl,Percent Effect,"30.3 µM, […]",18.32%
CCN1CCC2(CC1)OCCN2C(=O)c1ccc(OC)c(Cl)c1.Cl,Percent Effect,"30.3 µM, […]",22.75%
CCCOc1c(Cl)cc(C(=O)N2CCOC23CCN(C)CC3)cc1Cl,Percent Effect,"30.3 µM, […]",88.42%
COc1cccc(Nc2nc(C3CCCNC3)c3sc(C)c(C)n23)c1.Cl (stereo unspecified),Percent Effect,"30.3 µM, […]",20.11%
CCN(CC)C(=O)c1ccn(COc2cc(C)cc(C)c2)n1,Percent Effect,"30 µM, 30.03 µM",51.39%
COC(=O)NCC(=O)N(C)CC1Cc2ccccc2CN1C (stereo unspecified),Percent Effect,"30.3 µM, […]",52.66%
CCC(C)Oc1ccc(CNCCNS(C)(=O)=O)cc1Cl (stereo unspecified),Percent Effect,"30.3 µM, […]",32.76%
Cn1cnc2c(-c3cccnc3)nc(C3CCN(S(C)(=O)=O)CC3)cc21,Percent Effect,"30.3 µM, […]",18.38%
Cc1c(-c2c(-c3ccccc3)ncn2[C@H](CO)C(=O)O)cnn1C,Percent Effect,"30.3 µM, […]",25.35%
CC(C#N)CNC(=O)Nc1ccc(Br)cc1 (stereo unspecified),Percent Effect,"30.3 µM, […]",6.996%
O=C(O)c1cnc(OCC2CC2)c(Br)c1,Percent Effect,"30.3 µM, […]",4.629%
COc1cccc(CNC(=O)c2cc(C)nc(N3CCCC3)n2)c1,Percent Effect,"30.3 µM, […]",4.164%
COC(=O)CN(C(=O)c1ccco1)c1cccc(F)c1,Percent Effect,"30.3 µM, […]",-4.639%
CCCN(CCOC)C(=O)c1cc(Cn2c(C)nc3ccccc32)[nH]n1,Percent Effect,"30.3 µM, […]",37.64%
CN(CCCNC(=O)C1CCCN(C(N)=O)C1)S(C)(=O)=O (stereo unspecified),Percent Effect,"30.3 µM, […]",4.871%
CCCC(=O)Nc1ccc(CC(=O)N(C)CCc2cn[nH]c2)cc1,Percent Effect,"30.3 µM, […]",12.21%
Cc1[nH]c2c(F)cccc2c1CC(=O)N1CCCC(N)CC1 (stereo unspecified),Percent Effect,"30.3 µM, […]",-7.725%
O=C(CCc1ccsc1)NC1CCN(c2cccc(F)c2)CC1,Percent Effect,"30.3 µM, […]",-29.46%
O=C1CO[C@H]2CN(Cc3ccc(F)c(F)c3)C[C@H]2N1,Percent Effect,"30.3 µM, […]",13.71%
CC(C)Nc1nc2c(cc1C(=O)NCC1CC1)CCNCC2.O=C(O)C(F)(F)F.O=C(O)C(F)(F)F,Percent Effect,"30 µM, 30.03 µM",30.72%
COc1ccc(CC(=O)N2CCC[C@@H](N)[C@@H]2c2ccccc2F)cc1.Cl,Percent Effect,"30.3 µM, […]",50.59%
O=C(c1ccc(=O)[nH]n1)N1CCNCC1c1ccccc1 (stereo unspecified),Percent Effect,"30.3 µM, […]",-5.209%
CC(=O)c1ccc(C(=O)N2CCCCC2c2nc[nH]n2)cc1 (stereo unspecified),Percent Effect,"30.3 µM, […]",66.49%
CCN1C(=O)[C@H]2CN(Cc3cccnc3)C[C@H]2C12CCN(C(C)=O)CC2,Percent Effect,"30.3 µM, […]",4.627%
CCS(=O)(=O)N1CCOC2(CCCN(c3ccc(C)nn3)C2)C1.O=C(O)C(F)(F)F (stereo unspecified),Percent Effect,"30 µM, 30.03 µM",11.03%
Cc1noc([C@@H]2C[C@H]3CN(C(=O)C4CCN(C)CC4)C[C@H]3O2)n1.O=C(O)C(F)(F)F,Percent Effect,"30.3 µM, […]",33.07%
O=C(NCCc1ccccc1F)NCC(O)c1cccc(F)c1 (stereo unspecified),Percent Effect,30 µM,19.34%
Cc1cc(=O)[nH]c(-n2nc(C)c(CCC(=O)Nc3nc(C)cs3)c2C)n1,Percent Effect,"30.3 µM, […]",59.04%
CCCOc1cc(C)ccc1NC(=O)NCCNC(=O)C(C)C,Percent Effect,"30.3 µM, […]",-16.43%
COc1ccc2c(ccn2CC(=O)NC[C@@H]2CCCN3CCCC[C@H]23)c1,Percent Effect,"30.3 µM, […]",29.51%
Cc1cc(C)n(CC(C)Nc2ncnc3c2CCNC3)n1 (stereo unspecified),Percent Effect,"30.3 µM, […]",-4.806%
CN1CCCC1(CCCc1cccnc1)C(=O)NCc1nccn1C (stereo unspecified),Percent Effect,"30.3 µM, […]",27.11%
CN(C(=O)CCc1nc(C2CC2)no1)c1cc(C#N)c2ccccc2n1,Percent Effect,"30.3 µM, […]",-8.685%
CCC(OC)C(=O)NCc1cc2n(n1)CCCN(C1CCCCC1)C2 (stereo unspecified),Percent Effect,"30.3 µM, […]",1.469%
O=C(c1ccc2c(c1)OCO2)N1CCC[C@]2(C[C@H](OCC3CC3)CO2)C1,Percent Effect,"30 µM, 30.03 µM",23.48%
CN(C)c1ccnc(N2CCC(NCCOc3ccccc3)CC2)n1,Percent Effect,"30.3 µM, […]",79.37%
O=C(Cc1nc(-c2ccncc2)n[nH]1)NCCCN1CCOCC1,Percent Effect,"30.3 µM, […]",58.11%
Cc1[nH]c2ccc(C#N)cc2c1CCNc1ncnc2c1CCNCC2,Percent Effect,"30.3 µM, […]",16.81%
Cc1noc2ncc(S(=O)(=O)Nc3cc(CC(C)(C)C)[nH]n3)cc12,Percent Effect,"30.3 µM, […]",32.33%
Cc1cc(N2CCC(NCCOc3ccccc3)CC2)nc(C)n1,Percent Effect,"30.3 µM, […]",53.39%
Cc1nc(CN2CCc3ncnc(-c4ccncc4)c3CC2)cs1.O=C(O)C(F)(F)F.O=C(O)C(F)(F)F,Percent Effect,"30.3 µM, […]",3.502%
COCCN(Cc1ccccc1Cl)c1nc(CCN)nc2ccccc12,Percent Effect,"30.3 µM, […]",98.78%
Cc1noc(CN(C)C(=O)c2n[nH]c(N)c2-c2ccccc2)n1,Percent Effect,"30.3 µM, […]",-0.6486%
CNC(=O)CN1CCC(OCc2ccc(Cl)c(Cl)c2)CC1,Percent Effect,"30.3 µM, […]",23.39%
Cc1cnn(CC(=O)N2CCC(c3ccn4nccc4n3)CC2)c1,Percent Effect,"30.3 µM, […]",-6.355%
CCC(C)Oc1ccc(CNCCc2c[nH]cn2)cc1Cl (stereo unspecified),Percent Effect,"30.3 µM, […]",99.79%
Cn1cccc1C(=O)N1CCC(c2nccn2Cc2ccncc2)CC1,Percent Effect,"30.3 µM, […]",6.64%
CCCOc1ccc(Cl)cc1CNc1ncnc2oc(C)nc12,Percent Effect,"30.3 µM, […]",22.92%
CC(NCc1ccc(OCC(N)=O)cc1)c1ccc(Cl)c(Cl)c1.Cl (stereo unspecified),Percent Effect,"30.3 µM, […]",12.13%
Cc1nn(C)c(C)c1CN1CCCC1c1nccc(CN(C)C)n1 (stereo unspecified),Percent Effect,"30.3 µM, […]",3.97%
FC1(F)CCN(Cc2cccnc2)CC12CCN(c1ccccc1)C2.O=C(O)C(F)(F)F.O=C(O)C(F)(F)F.O=C(O)C(F)(F)F (stereo unspecified),Percent Effect,"30.3 µM, […]",99.13%
CCSc1ccc(C(=O)N2CCCC2C(=O)N2CCOCC2)cn1 (stereo unspecified),Percent Effect,"30.3 µM, […]",-29.5%
O=C1CC[C@H](C(=O)N(CCc2ccccc2)C2CCOC2)N1 (stereo partly specified),Percent Effect,"30.3 µM, […]",6.545%
COc1ccc(CN2C[C@@H](CN(C)C)[C@@H](CO)C2)c(Cl)c1OC,Percent Effect,"30.3 µM, […]",52.59%
COc1ccccc1Cc1cncc(N2CC(C(=O)O)C2)n1.Cl,Percent Effect,"30.3 µM, […]",35.18%
Cn1cc(CN2CCC(F)(F)C3(CCN(c4cccnc4)C3)C2)cn1.O=C(O)C(F)(F)F.O=C(O)C(F)(F)F (stereo unspecified),Percent Effect,"30.3 µM, […]",0.6501%
CCn1ncc(-c2cc(C(F)(F)F)nc(N3CCC(N)CC3)n2)c1C,Percent Effect,"30.3 µM, […]",100.6%
CCCc1noc(C2CC(=O)N(C(C)(C)C)C2)n1 (stereo unspecified),Percent Effect,"30.3 µM, […]",13.52%
CCOc1ccc(C(C)Nc2ncnc3c2CCNC3)cc1OCC (stereo unspecified),Percent Effect,"30.3 µM, […]",19.33%
O=C(O)C(F)(F)F.O=C(O)C(F)(F)F.O=C(c1cccnc1)N1CCC[C@]2(C[C@H](Oc3ncccc3F)CO2)C1,Percent Effect,"30.3 µM, […]",55.01%
NCCc1nc(N(Cc2cncs2)C2CC2)c2ccccc2n1,Percent Effect,"30.3 µM, […]",-1.942%
Cc1csc2c(N3CCC(NCCCC4CCOC4)CC3)ncnc12 (stereo unspecified),Percent Effect,"30.3 µM, […]",10.77%
CNC(=O)N1C[C@H]2N(c3ncccn3)CCC[C@@]2(C(=O)NCC2CC2)C1,Percent Effect,"30.3 µM, […]",18.69%
Cc1nn(C)c(C)c1S(=O)(=O)N(CC(N)=O)CC(C)C,Percent Effect,"30.3 µM, […]",-2.964%
Cc1noc(C)c1CN1CCOCC12CCN(c1cnccn1)CC2.O=C(O)C(F)(F)F,Percent Effect,"30.3 µM, […]",60.72%
Cc1cnccc1CNCc1ccc(OC23CCCN(CC2)C3)cc1 (stereo unspecified),Percent Effect,"30.3 µM, […]",13.67%
OC(CNCCn1cccn1)c1cccc(Br)c1 (stereo unspecified),Percent Effect,30 µM,1.273%
O=C(CCS(=O)(=O)c1ccccc1)NC1CCOC2(CCOCC2)C1 (stereo unspecified),Percent Effect,"30.3 µM, […]",-6.021%
CC(C)C(=O)N1CC[C@H]2N(C)CC[C@@]2(C(=O)Nc2ccccc2)CC1,Percent Effect,"30.3 µM, […]",56.37%
CNC(=O)[C@@]12CCO[C@@H]1CCN(S(=O)(=O)c1cccnc1)C2.O=C(O)C(F)(F)F,Percent Effect,"30 µM, 30.03 µM",-13.7%
Cc1sc2c(C3CCCNC3)nc(Nc3cccc(F)c3)n2c1C.Cl (stereo unspecified),Percent Effect,"30.3 µM, […]",8.436%
Cc1nc(C2CCCNC2)cc(N(C)CCc2cn[nH]c2)n1 (stereo unspecified),Percent Effect,"30.3 µM, […]",29.46%
CSCC(C)(O)CNS(=O)(=O)c1cccc(Cl)c1 (stereo unspecified),Percent Effect,"30.3 µM, […]",18.54%
CCOc1cc(-c2cc(=O)n3c(n2)CCCCC3)ccc1O,Percent Effect,"30.3 µM, […]",-28.99%
O=C(O)C(F)(F)F.c1ncn(Cc2cnc3n2CCN(Cc2ccsc2)CC3)n1,Percent Effect,"30 µM, 30.03 µM",-12.88%
Cn1ccnc1CN1CCC(F)(F)C2(CCN(c3cccnc3)C2)C1.O=C(O)C(F)(F)F.O=C(O)C(F)(F)F (stereo unspecified),Percent Effect,"30.3 µM, […]",69.63%
O=C1CCOC[C@]2(CN(Cc3ccccc3)C[C@H]2c2ccccc2)N1,Percent Effect,"30.3 µM, […]",-10.32%
